Assay outcomes (PubChem)
This is a sample that favours compounds with a hit; in the whole collection about 2.9% have one here.
Rango dissoc inh: inhibition of RanGTP-driven Rango-importin beta dissociation; O95149+P62826; Biochemical FRET Rango-importin beta, RanGTP-induced dissociation; Potency, µM (doses to about 46.1 µM), for the others: at the highest dose activity change, negative = inhibition; hit rate 0.071% among 340,000; AID 540253; note: potency is the fitted concentration of half-maximal effect; % of control where 0% means no effect; nearly all actives have a fitted effect of over 45% in size
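Rango (0.1 uM)–importin beta (0.25 uM) complex; RanGTP-RCC1 trigger; 45 min RT; CFP/YFP FRET read.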
DRD3 antagonist: D3 dopamine receptor (human) antagonism; P35462; D3R cells, DiscoveRx beta-arrestin luminescence, antagonist mode; active compounds read low; max response, negative = inhibition, %; hit rate 2.5% among 360,000; AID 652054; in the data active = max response below about -50%; inconclusive = no clear call, values can overlap the other calls; note: % is set by controls: 0 for no effect and ±100 for the full control effect
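Cells expressing the human receptor were seeded at 1500 cells/well, incubated overnight at 37 degrees C in 5% CO2, then exposed to library compounds with dopamine controls for 90 minutes at 37 degrees C before luminescent detection.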
PTAP TSG101 blk: blocks PTAP/TSG101 interaction to inhibit HIV-1 budding; Potency, µM (top dose mostly 115 µM), for inactives: top-dose activity change, negative = inhibition, hits mostly inhibitors; AID 493005; Fluorescence polarization, FITC-PTAP peptide / Tsg101 binding; 340,000 tested, under 10 active; active = well fitted inhibition curve with a large enough effect in the main read-out, with a control signal flat, not every such curve was filed as active; inconclusive = small, poorly fitted or top-dose-only effect, or effect the other way, or a change in a side signal; inactive = no such curve, though single readings can be large or run the other way; note: potency is the fitted concentration of half-maximal effect; % of control where 0% means no effect
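Steps: Tsg101 binding domain dispensed (10 uM final), compounds pinned in DMSO, FITC-labeled PTAP-motif peptide added (50 nM final); after 20 min binding at room temperature, polarization measured.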
Mm-Cpn inhibitor: blocks the Methanococcus maripaludis chaperonin Mm-Cpn; purified Mm-Cpn ATPase, ADP Transcreener TR-FRET; Potency, µM (doses to about 76.9 µM), for inactives: top-dose activity, negative = inhibition, most hits filed as inhibitors; hit rate 0.031% among 330,000; AID 504842; active = well fitted inhibition curve with a large enough effect; inconclusive = small, poorly fitted or top-dose-only effect; note: potency is the fitted concentration of half-maximal effect; % is set by controls: 0 for no effect and ±100 for the full control effect; nearly all actives have a fitted effect of over 80% in size
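ATPase turnover read by TR-FRET ADP competition (Eu cryptate antibody/ADP-d2, 665/590 nm): 10uM ATP final, 25nM Mm-CPN final, 30 min 37degC after 10-min compound preincubation, pH 7.4 Tris/KCl/MgCl2/DTT buffer.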
DRD3 agonist: agonists of human D3 dopamine receptor; P35462; D3R DiscoveRx beta-arrestin cells, luminescence, 90 min; max activation, %; hit rate 0.58% among 410,000; AID 652048; in the data active = max activation above about 30%; note: 0% is about no effect
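Cells at 1500/well, incubated overnight, then treated with pinned compounds (dopamine as control) for 90 min at 37 degrees C. DiscoveRx reagent added for 30 - 60 minutes at room temperature; luminescence read.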
Rango-impB inh: prevents formation of the Rango-importin beta complex | Rango CFP/YFP FRET sensor + importin beta, 45 min | AID 540263 | Potency, µM (highest dose often 92.2 µM), for inactives: at the top dose inhibition of complex formation | hit rate 0.031% among 340,000;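 note: potency is the fitted concentration of half-maximal effect; 0% = DMSO wells and 100% = buffer wells lacking importin beta; nearly all actives have a fitted effect of over 15% in size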
Target sequence (Q14974 whole entry, looked up): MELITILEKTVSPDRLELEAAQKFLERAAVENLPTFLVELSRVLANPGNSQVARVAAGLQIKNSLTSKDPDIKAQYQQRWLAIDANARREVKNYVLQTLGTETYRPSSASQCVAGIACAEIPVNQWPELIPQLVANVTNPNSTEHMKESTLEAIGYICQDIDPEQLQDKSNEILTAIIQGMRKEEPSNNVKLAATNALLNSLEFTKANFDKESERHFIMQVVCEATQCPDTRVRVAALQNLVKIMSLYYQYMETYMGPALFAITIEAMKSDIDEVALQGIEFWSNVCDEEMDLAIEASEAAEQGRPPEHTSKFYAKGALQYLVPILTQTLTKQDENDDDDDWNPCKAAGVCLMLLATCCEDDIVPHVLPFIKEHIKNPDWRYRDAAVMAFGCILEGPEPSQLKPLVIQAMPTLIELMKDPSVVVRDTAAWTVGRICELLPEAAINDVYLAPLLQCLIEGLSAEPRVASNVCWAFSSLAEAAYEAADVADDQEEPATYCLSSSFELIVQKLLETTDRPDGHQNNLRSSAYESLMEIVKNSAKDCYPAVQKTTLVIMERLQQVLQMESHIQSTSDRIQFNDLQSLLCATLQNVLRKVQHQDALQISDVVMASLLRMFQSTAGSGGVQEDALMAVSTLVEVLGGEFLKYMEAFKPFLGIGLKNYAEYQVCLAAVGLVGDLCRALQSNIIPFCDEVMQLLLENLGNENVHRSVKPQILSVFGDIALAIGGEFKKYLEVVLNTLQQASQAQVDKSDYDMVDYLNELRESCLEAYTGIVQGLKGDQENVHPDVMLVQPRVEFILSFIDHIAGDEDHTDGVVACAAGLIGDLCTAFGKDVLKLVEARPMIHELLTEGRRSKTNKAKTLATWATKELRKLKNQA
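Inhibition scored from the CFP 486 nm/YFP 530 nm FRET ratio 45 min after adding 0.125 microM importin beta to 50 nM Rango biosensor preincubated 5 min with compound (room temperature, PBS with DTT, Tween-20, BSA). No-importin wells as positive control.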
Starred values were filed as active, the others as inactive; ? = inconclusive; / = no result shown. Unless noted, calls come from the whole dose curve.

SMILES	Rango dissoc inh	DRD3 antagonist	PTAP TSG101 blk	Mm-Cpn inhibitor	DRD3 agonist	Rango-impB inh
O=C(O)c1cc(NS(=O)(=O)c2ccc3ccccc3c2)ccc1O	9.1%	-108.3*	-4.2%	-3.9%	-22.2	3.0%
Cc1ccc(OCC(=O)Nc2ccc3c(c2)nc(CCN2CCN(c4ccccn4)CC2)n3C)cc1	/	-3.4	/	/	7.1	/
Cc1c(N)nc(C(CC(N)=O)NCC(N)C(N)=O)nc1C(=O)NC(C(=O)NC(C)C(O)C(C)C(=O)NC(C(=O)NCCc1nc(-c2nc(C(=O)NCCCN[C@@H](C)c3ccccc3)cs2)cs1)C(C)O)C(O[C@@H]1O[C@@H](CO)[C@@H](O)[C@H](O)[C@@H]1O[C@H]1O[C@H](CO)[C@@H](O)[C@H](OC(N)=O)[C@@H]1O)c1cnc[nH]1 (stereo partly specified)	/	/	/	/	5.6	/
O=C(Cc1ccc(F)cc1)N1CCC(CC2CC(c3cccc(Br)c3)=NO2)(C(=O)NCC2CCCCC2)CC1 (stereo unspecified)	23.0%	-50.6*	-10.9%	-6.9%	-30.4	-1.2%
O=C(O)c1cccc(N2C(=O)c3cccc4cccc(c34)C2=O)c1	-6.5%	-24.3	-12.8%	-14.6%	4.6	3.1%
O=C(c1ccc(Cl)c(S(=O)(=O)NCc2ccccc2)c1)N1CCN(c2ccccn2)CC1	-0.6%	-70.7*	/	2.2%	15.5	-0.6%
CCC(C)NC(=O)CSc1n[nH]c(-c2cc(Cl)ccc2OC)n1 (stereo unspecified)	-11.6%	-13.0	-1.8%	0.2%	-2.9	0.5%
COc1ccc(-c2[nH]ncc2CN2CCC(C(=O)c3ccc(F)cc3)CC2)cc1	2.8%	-90.2*	-8.7%	0.7%	-16.3	-2.8%
CSc1nnc(NC(=O)C23CC4CC(CC(C4)C2)C3)s1	5.5%	8.2	-4.2%	0.2%	25.2	-0.5%
O=[N+]([O-])c1ccc(OCCCCN2CCc3ccccc3C2)cc1	4.1%	-102.2*	0.5%	-4.4%	-20.7	0.3%
Cc1ccccc1NC(=S)NCCC(c1ccccc1)c1ccccc1	1.4%	-59.8*	-2.4%	0.5%	-23.2	3.7%
CCOc1ccc(-c2nc(CSCC(=O)NC3CCN(Cc4ccccc4)CC3)c(C)o2)cc1	/	-116.9*	/	/	-4.6	/
CCOc1ccccc1NC(=O)NC(CC)c1c(-n2cccc2)sc2c1CCN(C)C2 (stereo unspecified)	/	/	/	/	-1.4	/
C/C(=N\NC(=O)c1cc(C)nc2ccccc12)c1ccncc1	1.3%	-13.9	-6.7%	5.0%	-8.2	-0.3%
Oc1ccc(/C=N/n2c(-c3ccco3)csc2=Nc2cccnc2)c(O)c1	12.8%	43.0	-1.5%	1.5%	18.5	-1.1%
O=S(=O)(CCN1CCN(C(c2ccccc2)c2ccccc2)CC1)C(F)(F)F	-5.7%	-50.4*	-2.2%	0.6%	-0.3	-2.2%
CCOC(=O)c1[nH]c2ccc(F)cc2c1NC(=O)C(C)N1CCc2cc(OC)c(OC)cc2C1 (stereo unspecified)	6.6%	-55.2*	-4.0%	1.5%	-11.3	0.8%
Cc1sc2nc(Cc3ccccc3)[nH]c(=O)c2c1-c1ccccc1	-13.9%	-1.4	2.2%	-4.0%	-18.3	-1.3%
CCON1C(=O)C2(CCCCC2)C(=O)C12C=CCCC2 (stereo unspecified)	13.4%	-3.3	-2.0%	/	1.7	3.7%
COc1ccc(OC)c(C2=NO[C@@](CC(=O)O)(C(=O)Nc3ccc4c(c3)OCCO4)C2)c1	-0.8%	-23.0	-7.4%	-10.7%	-8.8	2.6%
COc1cc(/C=N/NC(=O)c2cc(-c3ccccc3Cl)nc3ccccc23)cc(OC)c1O	-7.4%	-10.6	-1.3%	/	6.9	4.2%
O/N=C/c1cn(-c2ccccc2)nc1-c1ccccc1	12.1%	55.0	-1.7%	1.8%	44.9*	2.9%
Cc1cccc(NC(=O)N2CCC(CN3CCCCCC3)CC2)c1C	/	/	/	/	-1.3	/
CCCCn1nnnc1C(c1ccccc1)N1CCCN(Cc2ccc(F)cc2)CC1 (stereo unspecified)	/	-69.2*	/	/	-13.0	/
CC(=O)c1cccc(NC(=O)c2nc3ccccc3n(C)c2=O)c1	/	/	/	/	0.8	/
SMILES	Rango dissoc inh	DRD3 antagonist	PTAP TSG101 blk	Mm-Cpn inhibitor	DRD3 agonist	Rango-impB inh
COc1cc(C)ccc1OCCCCNCc1ccccc1	14.0%	-21.3	-0.8%	-0.4%	-14.3	1.0%
COc1ccc(C(=O)NCCc2nc3cc([N+](=O)[O-])ccc3n2C)cc1	-4.7%	-112.6*	0.7%	-0.7%	-20.6	-1.0%
Cc1ccccc1C(=O)NCC(=O)NNC(=O)CCN1CCN(c2ccccc2)CC1	-8.4%	-3.0	-4.2%	1.7%	32.2*	-0.8%
COC(=O)c1cc(C)nc2c1C(=O)C(=O)C=C2N1CCOCC1	1.5%	-100.1*	0.4%	-1.9%	0.0	1.1%
CS(=O)c1nc(-c2ccc(Br)cc2)cc(-c2ccccc2)c1C#N (stereo unspecified)	-6.6%	-56.3*	-2.8%	-2.5%	-2.6	8.7%
CCN(CC)S(=O)(=O)c1ccc(S(=O)(=O)Nc2ccc(C(=O)N3CCCC3)cc2)cc1	-7.2%	-56.4*	-0.5%	-17.5%	-12.6	-0.3%
CCC(c1nnnn1-c1ccc2c(c1)OCCO2)N1CCN(CCN2CCOCC2)CC1 (stereo unspecified)	/	-16.3	/	/	-10.1	/
COc1cc(/C=C/c2ccc3cccc(O)c3n2)cc(Br)c1OC	-2.3%	-55.1*	3.3%	-1.7%	-18.3	1.5%
CN1CCN(C(=O)CCCOc2ccc(Cl)cc2Cl)CC1	-18.1%	-53.3*	-5.2%	-29.7%	-2.6	0.3%
COc1ccc(NC(=O)CN2CCC(C(=O)c3ccc(F)cc3)CC2)c(OC)c1	-8.5%	-73.3*	-0.1%	-3.6%	-16.6	0.0%
C[C@H](CO)N1C[C@H](C)[C@@H](CN(C)C(=O)c2cnccn2)Oc2cc(C#CCC3CCCC3)ccc2S1(=O)=O	/	-61.5*	/	/	-6.7	/
c1ccc(CN2CCN(C(c3ccccc3)c3nnnn3Cc3ccccc3)CC2)cc1 (stereo unspecified)	6.9%	0.0	-0.2%	0.9%	-9.6	-1.7%
Cc1nc(N2CCN(Cc3ccccc3)CC2)nc2c1CCC2	0.4%	-67.2*	0.2%	-5.1%	-17.1	3.5%
COc1nccnc1NS(=O)(=O)c1ccc(NC(=S)NC(=O)c2ccccc2F)cc1	-18.9%	13.1	-1.1%	0.5%	-11.2	0.9%
COC(=O)c1ccc(CN2C(=O)NC3(CCC(C)CC3)C2=O)cc1 (stereo unspecified)	5.2%	5.5	-1.8%	-2.3%	1.1	4.4%
Cc1ccsc1/C=N\NC(=O)c1cc(C(C)(C)C)[nH]n1	13.7%	-67.2*	0.1%	0.2%	-15.6	-0.1%
CCOC(=O)C1CCN(Cc2cnc(Oc3ccc(C(C)(C)C)cc3)s2)CC1	-0.2%	-93.2*	-4.2%	-0.4%	-1.1	4.5%
CCOC(=O)c1noc2nc(C)n(CC(=O)Nc3ccc(OC)c(Cl)c3)c(=O)c12	/	/	/	/	-9.6	/
COc1ccc(C(CNC(=O)c2cccc(Br)c2)N2CCCC2)cc1 (stereo unspecified)	-11.4%	-86.8*	-0.4%	-3.4%	-5.1	0.2%
CCOc1ccc(CCNC(=O)CCCn2c(=O)c3cccn3c3cccnc32)cc1	/	/	/	/	5.8	/
